Luciferase inh: Firefly luciferase inhibition profiling of diverse chemical library using quantitative high-throughput screening | 2.5% of 76,000 active | Potency, µM (titrated, usually from 115 µM), most hits filed as inhibitors | Luciferin 4-monooxygenase (Photinus pyralis), P08659 | purified P. pyralis luciferase, luminescence, biochemical; note: nearly all actives have a fitted effect of over 65% in size
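Biochemical qHTS: compound (6-point titration) added to 10uM D-luciferin plus 10uM ATP in Tris acetate pH 7.5 buffer with Mg, Tween-20 and BSA, then purified enzyme at 10nM; light output imaged.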
HEK293 viab: GF-AFC viability counterscreen for inhibitors of alpha-synuclein gene (SNCA) expression | HEK-293-SNCA-luc viability, GF-AFC fluorescence, 24 h | Potency, µM (top dose mostly 57.1 µM), for inactives: at the top dose activity change, negative = cytotoxicity, actives largely listed as cytotoxic | 0.12% of 150,000 active;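 note: 0% = DMSO-treated cells and -100% = medium-only wells without cells; nearly all actives have a fitted effect of over 30% in size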
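Cytotoxicity counterscreen: after 24 h compound treatment of genome-edited SNCA-luciferase HEK-293 cells, live-cell protease substrate GF-AFC read by fluorescence after 30 min; activity scaled between DMSO (0%) and medium-only (-100%), curves Hill-fitted.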
3T3 cytotox: Cytotoxic Profiling in NIH 3T3 Cell Line of Diverse Libraries Using Quantitative High-Throughput Screening; NIH 3T3 viability, CellTiter-Glo ATP luminescence, 48-72 h; Potency, µM (top dose mostly 96.7 µM), inactives show at the top dose activity change, negative = cytotoxicity, actives largely listed as inhibitors; 4.3% of 94,000 active; note: nearly all actives have a fitted effect of over 55% in size
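Viability of NIH 3T3 cells after 48 or 72 hr compound treatment at 37 °C was assessed by CellTiter-Glo, with luminescence imaged following a 10 min room-temperature step.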
HEK cytotox: Cytotoxic Profiling in HEK 293 Cell Line of Diverse Libraries Using Quantitative High-Throughput Screening | HEK 293 viability, ATP luminescence (CellTiter-Glo), 48-72 h | 6.6% of 94,000 active | Potency, µM (titrated, usually from 115 µM), for inactives: top-dose activity change, negative = cytotoxicity, most hits filed as inhibitors; note: nearly all actives have a fitted effect of over 60% in size
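ATP-coupled CellTiter-Glo luminescence served as viability read-out, recorded 10 min after reagent addition at room temperature. HEK 293 cells, 250 cells/well, had been incubated with pintool-transferred compound for 48 or 72 hr at 37 degree Celsius.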
NPR1 antag: Natriuretic polypeptide receptor (hNpr1) antagonism - Primary qHTS; Atrial natriuretic peptide receptor 1 (Homo sapiens), P16066; HEK293 hNpr1 GloSensor cGMP, ANP-stimulated luminescence; Potency, µM (series often up to 46.3 µM), for the others: at the highest dose activity change, negative = inhibition, hits mostly inhibitors; 1.6% of 76,000 active; AID 1347048, 2019; calls by dose curve; note: nearly all actives have a fitted effect of over 60% in size
Target sequence (P16066 whole entry, looked up): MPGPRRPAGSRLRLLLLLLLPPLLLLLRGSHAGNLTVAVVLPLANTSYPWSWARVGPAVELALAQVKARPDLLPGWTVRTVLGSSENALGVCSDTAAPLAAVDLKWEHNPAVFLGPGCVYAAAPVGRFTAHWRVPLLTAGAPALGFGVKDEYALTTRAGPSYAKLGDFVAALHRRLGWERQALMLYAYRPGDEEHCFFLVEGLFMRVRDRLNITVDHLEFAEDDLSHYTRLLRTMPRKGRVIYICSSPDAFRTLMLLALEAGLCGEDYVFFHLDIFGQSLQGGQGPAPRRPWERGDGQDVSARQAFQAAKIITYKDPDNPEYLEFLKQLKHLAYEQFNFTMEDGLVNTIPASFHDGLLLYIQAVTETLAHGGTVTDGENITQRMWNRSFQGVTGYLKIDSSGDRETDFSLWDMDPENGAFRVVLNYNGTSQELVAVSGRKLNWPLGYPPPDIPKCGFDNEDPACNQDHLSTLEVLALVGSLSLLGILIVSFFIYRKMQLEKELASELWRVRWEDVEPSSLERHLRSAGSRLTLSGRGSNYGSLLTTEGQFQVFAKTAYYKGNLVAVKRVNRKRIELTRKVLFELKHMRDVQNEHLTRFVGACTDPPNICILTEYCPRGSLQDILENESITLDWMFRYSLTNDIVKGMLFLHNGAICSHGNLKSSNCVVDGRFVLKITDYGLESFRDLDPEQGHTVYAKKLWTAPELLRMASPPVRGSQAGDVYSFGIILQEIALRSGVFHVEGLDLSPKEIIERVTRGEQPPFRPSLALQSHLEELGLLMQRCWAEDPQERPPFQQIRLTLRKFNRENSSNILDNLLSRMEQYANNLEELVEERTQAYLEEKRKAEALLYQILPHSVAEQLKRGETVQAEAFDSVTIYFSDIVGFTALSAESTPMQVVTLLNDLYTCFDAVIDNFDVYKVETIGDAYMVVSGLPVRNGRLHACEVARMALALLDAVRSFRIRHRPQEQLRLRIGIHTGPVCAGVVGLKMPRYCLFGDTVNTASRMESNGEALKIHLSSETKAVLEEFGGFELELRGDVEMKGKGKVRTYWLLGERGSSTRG
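HEK293 cells stably expressing human Npr1 and cGMP GloSensor pGS-40F, loaded 2 h with 2% GloSensor reagent, given compound 30 min at room temperature. Luminescence read before and 20 min after 0.1 nM hNppA.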
SNCA expr inhib: Primary qHTS assay for inhibitors of alpha-synuclein gene (SNCA) expression; Potency, µM (series often up to 57.2 µM), for the others: at the highest dose activity change, negative = inhibition, usual class: inhibitors; 0.17% of 140,000 active; HEK-293 SNCA-luciferase knock-in, luminescence, 24 h; AID 1671194, 2021;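 note: plate controls were DMSO cells for no effect and cell-free wells for full effect; nearly all actives have a fitted effect of over 45% in size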
* hit, by the source's call; i = inactive; ? = inconclusive; / = no result given; [ ] = remark or other dose. Sampled rows, rich in hits. Any-hit rate of the full collection: about 7.4%. Unless noted, calls come from the whole dose curve; as a rule, active = well fitted curve in the direction sought with a large enough effect; inconclusive = small, poorly fitted or top-dose-only effect, or another doubt; inactive = no such curve, though single readings can be large; an effect the other way counts as inactive or inconclusive. Unless noted, % is set by controls: 0 for no effect and ±100 for the full control effect; potency is the fitted concentration of half-maximal effect.

SMILES	Luciferase inh	HEK293 viab	3T3 cytotox	HEK cytotox	NPR1 antag	SNCA expr inhib
CN1CCC2(C1)CN(Cc1ccccc1)c1ccc(C(=O)NC3CC3)cc12 (stereo not given)	i	8%[87.6 µM]	-26%[138 µM]	?	10%[70.6 µM]	-10%[87.6 µM]
O=C(NC1CCCC1)N1CCC2(C1)C(=O)N(CCc1ccccc1)c1ccccc12 (stereo not given)	i	6%	?	?	-5%	?
COc1ccc(-c2cc(-c3ccc(CO)cc3)cn3cncc23)cc1	i	-3%[87.6 µM]	?	79µM*	-17%[70.6 µM]	3%[87.6 µM]
Cc1ccc(-c2cccc(CN3CCCC3C(=O)NCc3cccc(F)c3)c2)cc1Cl (stereo not given)	/	/	?	45µM*	/	/
C[S+](=O)([O-])Nc1cccc(Nc2cnc3ccc(-c4ccc(F)cc4)nn23)c1	?	-6%[87.6 µM]	?	79µM*	-21%[70.6 µM]	6%[87.6 µM]
COC(=O)[C@H](NC(=O)[C@@H]1C[C@H](NC(=O)Nc2cccc(SC)c2)CN1C(=O)c1cccn1C)C(C)C	i	-1%	-1%	0%	5%	-16%
Cc1ccc(C(=O)N2C[C@H](c3nc(-c4cccnc4)no3)[C@@H](C)C2)c(C)c1	i	-20%	-25%	?	-15%	27%
CC(C)c1ccc(C(=O)N2CCC3(CC2)OC(=O)N(Cc2ccc(O)cc2)C3(C)c2ccccc2)cc1 (stereo not given)	i	-15%	?	?	5%	-32%
Cc1cccc(CC(=O)N2CCC(Cc3nc(-c4ccccc4)no3)CC2)c1	i	-13%	?	?	-26%	-26%
CC(c1c[nH]c2ccccc12)C(O)C(=O)O (stereo not given)	/	4%	/	/	/	/
COc1ccc(CNC(=O)C[C@@H]2CCNC[C@@H]2Cc2cc(-c3ccc(OC)cc3)on2)cc1	i	2%	?	40µM*	-13%	7%
CC1(c2cccnc2)N(CC2CC2)C(=O)OC12CCN(C(=O)c1ccc(Oc3ccccc3)cc1)CC2 (stereo not given)	i	6%	?	?	-13%	-6%
O=C(NCc1ccccc1)c1cnc2n1CCN(Cc1ccccn1)CC2	i	0%[87.6 µM]	?	?	8%[70.6 µM]	-10%[87.6 µM]
COc1ccc([C@H]2C[C@@H](O)[C@@H](O)[C@@H]2NCc2cn(C)c3ccccc23)cc1	i	?	89µM*	?	-24%[70.6 µM]	-15%[87.6 µM]
OC[C@@H]1CNC[C@H]1C1CCN(Cc2ccc(F)c(Br)c2)CC1	i	-1%[12.5 µM]	35µM*	?	7%	14%
N#Cc1cccc(CN2CCCCCNC(=O)[C@@H]3CCC[C@@H]32)c1	i	5%	-24%	-21%	-3%	7%
Cc1noc([C@@H]2CC(F)(F)CN2C(=O)Cc2ccc(F)cc2)n1	i	8%	-4%	-10%	1%	0%
O=C(c1ccccc1Cl)N1CCCC(C(=O)N2CCCC(c3nc4ccncc4[nH]3)C2)C1 (stereo not given)	/	3%	-13%	4%	/	15%
CCS(=O)(=O)Nc1ccc(-c2nc(C3CCOC3)no2)cc1 (stereo not given)	i	-1%	-17%	-13%	2%	13%
CC(C)CNc1ccc2c(n1)C(C)(C(=O)Nc1ccn(C)n1)CN(Cc1ccccc1)C2 (stereo not given)	i	-25%[87.6 µM]	?	?	0%[70.6 µM]	-29%[87.6 µM]
COC(=O)c1ccc(CN2C(=O)[C@@H]3C[C@@H](O)CN3C3(CN(C(C)C)C3)C2=O)cc1	i	0%[87.6 µM]	1%[174 µM]	i	-1%[70.6 µM]	-15%[87.6 µM]
O=C1CCN(C(=O)c2ccco2)CCCC(c2nc(-c3ccccc3)no2)CCN1 (stereo not given)	28µM*	-3%	-5%	-28%	-5%	56%
c1ccc(-c2ccc(CN3CCOC[C@H](Oc4cnccn4)C3)cc2)cc1	i	5%[87.6 µM]	-22%[174 µM]	?	?	-21%[87.6 µM]
CC(=O)NC1(C)CCN(Cc2cccc(-c3ccc(N4CCOCC4)cc3)c2)C1 (stereo not given)	5.6µM*	4%[87.6 µM]	-24%[138 µM]	?	4µM*	-6%[87.6 µM]
CC1=C[C@@H](CN2C(=O)C(C)=C(C)C2=O)[C@H](C(C)C)C[C@H]1Cc1nc2c(C)cccc2[nH]1	i	?	22µM*	35µM*	?	?
SMILES	Luciferase inh	HEK293 viab	3T3 cytotox	HEK cytotox	NPR1 antag	SNCA expr inhib
COc1ccccc1Nc1ncc2c(n1)CN(C(=O)c1cccc(C#N)c1)CCN2	i	-11%[87.6 µM]	-24%[138 µM]	79µM*	?	?
Cc1cccc(OCC(=O)NCCn2cccc2-c2nc(-c3ccc4c(c3)OCO4)no2)c1	14µM*	?	?	?	-16%	-7%
COCc1noc(CN2CCN(C)C3(CCC(=O)N(CC4CC4)CC3)C2)n1 (stereo not given)	i	-2%	-2%	-3%	4%	-8%
CCCOC(c1cc2nccc(C(=O)O)c2[nH]1)c1ccccc1Cl (stereo not given)	/	-3%	/	/	/	/
CC(C)CN1C(=O)CO[C@H](c2ccc(NC(=O)c3ccccc3)cc2)[C@H]1CO	i	-7%[87.6 µM]	?	100µM*	-24%[70.6 µM]	-10%[87.6 µM]
CC1(COc2ccccc2)COc2ccc(C(=O)NCc3cnccn3)cc2N1 (stereo not given)	i	5%[87.6 µM]	?	?	-2%[70.6 µM]	15%[87.6 µM]
CC(C)NC(=O)NCCNC(=O)c1cccc(-c2ccsc2)c1	/	5%[12.5 µM]	?	100µM*	/	?
Cc1nn(-c2ccccc2)c2c1C(C1CC1)N(C1CCN(Cc3c(F)cccc3F)CC1)C2=O (stereo not given)	/	/	-32%	-29%	/	/
Cc1cccc(NC(=O)N2CCC(CCNC(=O)Cc3ccccc3F)CC2)c1	i	0%	3%	0%	2%	-1%
Cc1ccc(-n2c(C3CCN(C(=O)c4ccc(C(F)(F)F)cc4)CC3)n[nH]c2=O)cc1	i	-3%	?	-13%	-4%	?
C=CCNC(=O)c1coc(COc2ccc3c(c2)C(c2cccc(C)c2)N(C(=O)C2CC2)CC3)n1 (stereo not given)	i	-15%	?	35µM*	-15%	4%
N#Cc1cccc(CN2CCc3nc(C(=O)NCC4CC4)oc3CC2)c1	i	2%[87.6 µM]	?	?	-24%[70.6 µM]	12%[87.6 µM]
O=C(c1cn(-c2ccccc2)nn1)N1CCOCC(O)(CN2CCCC2)C1 (stereo not given)	?	3%	-21%	-15%	-3%	17%
COc1ccc(C2(C(=O)N(C)Cc3ccc(OC(F)(F)F)cc3)CCOCC2)cc1	/	-1%	?	50µM*	/	-3%
O=C(NCCCc1ccccc1)c1n[nH]c2c1CN(C(=O)c1ccccc1F)CC2	i	?	35µM*	?	-17%	7%
